BoNT A protease: BoNT/A light chain protease inhibitors, primary screen, biochemical, flow cytometry, MLPCN library; 360,000 compounds, 0.17% hits; inhibition, % at 10 µM; AID 588499, 2011; multiplex microsphere protease substrate cleavage; note: plate controls were buffer without enzyme for full effect and enzyme alone for no effect
Bead autofluor: compound fluorescence in toxin protease inhibitor counterscreen; AID 624483; compound autofluorescence counterscreen, microsphere flow cytometry; stronger effect = higher value; 360,000 compounds, 3.1% hits; fluorescence intensity (test concentration not listed); in the data active = fluorescence intensity above about 16000; inconclusive = no clear call, values can overlap the other calls
BoNT F protease: BoNT/F light chain protease inhibitors, primary screen, biochemical, flow cytometry, MLPCN library. Botulinum neurotoxin type F light chain protease (Clostridium botulinum). Multiplex microsphere protease cleavage assay. inhibition, % at 10 µM. 360,000 compounds, 0.22% hits. AID 588497, 2011; in the data active = inhibition above about 35%, passing the limit was not always enough; inconclusive = no clear call, values can overlap the other calls; note: plate controls were buffer without enzyme for full effect and enzyme alone for no effect
PriA SSB inh: inhibitors of Klebsiella pneumoniae PriA binding to SSB C-terminal tail, primary screen, biochemical, AlphaScreen; AlphaScreen SSBct-PriA binding, biotinylated peptide; inhibition, % at 33 µM; 430,000 compounds, 0.6% hits; AID 1272365, 2023; in the data active = inhibition mostly above about 37%, no sharp cut-off; inactive = mostly below about 20%;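 note: plate controls were negative control peptide for no effect and reference peptide for full effect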
Anthrax LF prot: Bacillus anthracis LF protease inhibitors, primary screen, biochemical, multiplex microsphere, MLPCN library | Lethal factor (Bacillus anthracis), P15917 | multiplex microsphere protease cleavage assay | inhibition, % at 10 µM | 360,000 compounds, 0.12% hits; note: plate controls were buffer without enzyme for full effect and enzyme alone for no effect
* marks the source's active call; other numbers are inactive results; u = inconclusive; x = no result shown. Hits are enriched below; roughly 3.1% of the tested compounds scored in any of these assays. Cut-off read from the data, not from the text of the source, unless noted: active = inhibition above about 30%; inconclusive = no clear call, values can overlap the other calls; inactive = below that.

SMILES	BoNT A protease	Bead autofluor	BoNT F protease	PriA SSB inh	Anthrax LF prot
O=C1CSC(=O)N1CCNc1ccc(F)cc1	x	x	x	-1	x
CC(C)C(NS(=O)(=O)c1c(Cl)cccc1Cl)C(=O)OCC(=O)c1c[nH]c2ccccc12 (stereo unspecified)	58*	4613	-16	-2	15
COCCN1CCCc2ccc(NS(=O)(=O)c3ccc4c(c3)CCCC4)cc21	x	x	x	45*	x
CCN(CC)C(c1ccc(C)cc1)c1nnnn1C1CCCCC1 (stereo unspecified)	0	10419	3	2	-7
Cc1cccc(NC(=O)C2CC(=O)N(c3ccccc3F)C2)c1C (stereo unspecified)	x	x	x	10	x
CCN1C(=O)CSc2ccc(C(=O)NCc3ccco3)cc21	2	16140*	4	-8	0
COc1ccccc1NC(=O)c1sc(=S)n(-c2ccc(Cl)cc2)c1N	x	x	x	36*	x
Cc1nn(Cc2ccc(Cl)cc2Cl)c(C)c1NC(=O)CCl	u	19112*	4	-12	0
CC(Oc1ccccc1F)C(=O)N1CCN(c2ccc(-n3cncn3)nn2)CC1 (stereo unspecified)	x	x	x	-13	x
Cc1cccc(NC(=O)CSc2nnc(-c3cnccn3)n2Cc2ccco2)c1	u	23296*	-3	-1	1
NS(=O)(=O)c1ccc(C(=O)NCCNc2ccc(-n3cccc3)nn2)cc1	x	x	x	-2	x
Cc1[nH]c2ccccc2c1/C=C(\C#N)C(=O)NC1CC1	-2	4539	-10	-11	2
CCOCN(C(=O)Cn1c(CO)nc2ccccc21)c1c(C)cccc1CC	-1	21035*	-2	-8	-2
Cc1ccc2c(c1)OCC(C#N)=C2	x	x	x	-11	x
COc1ccc(N2CCN(CC(O)COc3ccc(C45CC6CC(CC(C6)C4)C5)cc3)CC2)cc1 (stereo unspecified)	x	x	x	5	x
Cc1cc([N+](=O)[O-])cc([N+](=O)[O-])c1NCC(C)C	0	3476	-6	44*	-9
CC1CN(c2oc(Cc3cccc4ccccc34)nc2C#N)CC(C)O1 (stereo unspecified)	0	2895	-6	52*	-1
COCCOC(=O)c1c(NC(=O)CN2CCOCC2)sc(C(N)=O)c1C	1	3101	-4	-4	1
CCOC(=O)N1CCC(n2c(SCC(=O)NCc3ccco3)nc3ccsc3c2=O)CC1	-1	23599*	-1	2	-3
C=CCn1c(SCC(=O)Nc2ccc3c(c2)OCO3)nnc1-c1cc(Br)ccc1O	-1	24540*	-6	9	-4
O=C(Cc1cccs1)NCCn1nc(-c2ccccn2)c2c1CCCC2	x	x	x	-13	x
Cc1ccc(-c2cc(COC(=O)COc3ccccc3C)no2)cc1	x	x	x	-19	x
COc1ccc(NC(=O)N2CCCc3ccccc32)cc1	0	20850*	-3	-4	-1
COC(=O)Cc1c(O)ccn(Cc2cccc3ccccc23)c1=O	1	21316*	0	-1	-1
COCC1CCN(S(=O)(=O)Cc2ccc(F)cc2)CC1	x	x	x	-3	x
SMILES	BoNT A protease	Bead autofluor	BoNT F protease	PriA SSB inh	Anthrax LF prot
Fc1ccc(CSc2nnc(-c3cnccn3)n2Cc2ccco2)cc1	-3	24676*	-4	8	1
Cc1ccc(S(=O)(=O)N2c3ccccc3OCC2c2ccccc2)cc1 (stereo unspecified)	0	4424	4	-16	-4
CCOC(=O)C1=C(C)C(c2ccccc2)NC(=S)N1 (stereo unspecified)	3	18384*	1	-2	-1
COc1ccc(C(=O)NCCn2ncc3c(N4CCN(c5ncccn5)CC4)ncnc32)cc1OC	x	x	x	-9	x
Cc1cc(C)c(C#N)c(Nc2ccccc2)n1	-4	21778*	-6	-9	0
CCN(CC)c1ccc(/C=C2/C(=O)ON=C2C)cc1	1	3679	-1	-4	-1
Cc1cc(C(=O)NCc2cc(-c3ccco3)n(C)n2)c(C)o1	x	x	x	-2	x
COc1ccc(C(=O)NN=Cc2ccc(OC)c(COc3ccccc3)c2)cc1	x	x	x	-3	x
CC(C)(C)NC(=O)Nc1ccc2nccnc2c1	x	x	x	5	x

Assay outcomes deposited in PubChem by several laboratories.
